Experimental data published in PubChem BioAssay.
The other results are listed elsewhere or left out. Activity calls are given as the source filed them. Unless noted, no stated cut-off is given here; in the data, active means activation above about 24%; inactive means the rest.

How the values were obtained:
[1] = test system: TLR4-MyD88 interaction (human), BLA complementation; assay: TLR4-MyD88 association inhibitors, retest, confirmation, cell-based, HeLa CL3-4, BLA complementation, FRET ratio (AID 941;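 active means mean inhibition across three repeat runs above about 25% carried over from the earlier screen, limit read from the data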;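 further: plate controls were DMSO only for no effect and clavulanic acid blocking BLA at full dose for full effect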); conditions: CCF4 FRET ratio, at 8.4 µM, stronger effect = higher value
[2] = inhibitors of full-length beta-lactamase reporter, confirmation, artefact control for TLR4-MyD88 binding inhibitor project, cell-based, HeLa, full-length BLA, CCF4 FRET ratio (AID 1237;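 active means mean inhibition over three repeats above about 26% taken from the earlier screen, limit read from the data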;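 further: HeLa cells stably expressing beta-lactamase reporter as counterscreen for TLR4-MyD88 inhibitors; 0% = DMSO and 100% = clavulanic acid full inhibition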); conditions: at 8.4 µM, stronger effect = higher value
[3] = STAT3 reporter inhibitors, retest of hits, confirmation, U3A cells, luciferase, luminescence (AID 1265;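 active means inhibition above the hit cutoff computed for the primary STAT3 screen, cut at about 44% in these data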;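 further: 0% = IL-6 plus DMSO and 100% = IL-6 plus nifuroxazide control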); conditions: IL-6 STAT3 luciferase reporter, at 5.7 µM, stronger effect = higher value
[4] = NF-kB reporter inhibitors in human cells, confirmation, counter-screen for STAT3 inhibitor project, cell-based, HEK293T, luciferase, TNF-alpha stimulus (AID 1308;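 active means inhibition above the mean of solvent-only control wells plus 3 SD, cutoff set per campaign, cut at about 13% in these data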;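 further: 0% = TNF-alpha with DMSO and 100% = TNF-alpha with MG high control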); conditions: TNF-alpha induced, at 5.7 µM, stronger effect = higher value
[5] = STAT1 reporter inhibitors, IFN-gamma induced, confirmation, counter-screen for STAT3 inhibitor project, cell-based, NIH 3T3, luciferase luminescence (AID 1317;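 active means inhibition above the mean plus 3 SD of solvent-only control wells, limit set per screening run, cut at about 16% in these data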;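 further: 0% = DMSO with IFN-gamma and 100% = nifuroxazide control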); conditions: NIH 3T3 STAT1-luciferase reporter, at 5.7 µM, stronger effect = higher value
[6] = StAR promoter reporter inhibitors, counter-screen for LRH-1 inverse agonist project, cell-based, luminescence, high throughput (AID 651611; in the data active means inhibition above about 28%); conditions: StAR promoter luciferase reporter counterscreen, at 3.6 µM, stronger effect = higher value
[7] = molecular target: Nuclear receptor subfamily 5 group A member 2 (Homo sapiens) (UniProt O00482); assay: LRH-1 (NR5A2) inverse agonists, retest, confirmation, cell-based, luminescence (AID 651613; in the data active means inhibition above about 42%;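 further: HEK293T cells co-transfected with LRH-1 and StAR promoter luciferase reporter; 0% = vehicle wells and 100% = parental cells lacking receptor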); conditions: cell-based LRH-1 luciferase reporter, inverse agonism; at 3.6 µM; stronger effect = higher value
[8] = molecular target: Steroidogenic factor 1 (Homo sapiens) (UniProt Q13285); assay: SF1 (NR5A1) inverse agonists, counter-screen for LRH-1 inverse agonist project, cell-based, luminescence, high throughput (AID 651614; in the data active means inhibition above about 44%;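 further: cells cotransfected with StAR promoter reporter and SF1 expression vector; 0% = vehicle on cells with receptor and 100% = vehicle on cells lacking receptor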); conditions: cell-based SF1 luciferase reporter, at 3.6 µM, stronger effect = higher value
[9] = VP16 transactivation reporter inhibitors, counter-screen for LRH-1 inverse agonist project, cell-based, luminescence, high throughput (AID 651615; in the data active means inhibition above about 33%); conditions: Gal4-VP16 luciferase reporter cells, at 3.6 µM, stronger effect = higher value
[10] = Gal4-VP16 luciferase reporter inhibitors, counter-screen for COUP-TFII antagonist project, cell-based, luminescence, HEK293 (AID 687007; in the data active means inhibition above about 13%); conditions: at 8.5 µM, stronger effect = higher value
[11] = molecular target: COUP transcription factor 2 (Homo sapiens) (UniProt P24468); assay: NR2F2 transcriptional activity inhibitors, confirmation, cell-based, luciferase reporter, HEK293, triplicate (AID 687008;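 active means mean inhibition over three repeats above a set limit taken from the earlier primary screen, cut at about 38% in these data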;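 further: 100% = cells given the luciferase reporter alone without the COUP-TF2 vector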); conditions: HEK293 NGFI-A luciferase reporter, luminescence; at 8.5 µM; stronger effect = higher value
[12] = molecular target: Peroxisome proliferator-activated receptor gamma (Homo sapiens) (UniProt P37231); assay: agonists of PPARgamma SRC-2 coactivator recruitment, confirmation, biochemical, HTS (AID 1297; in the data active means activation above about 22%;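 further: 0% = vehicle alone and 100% = reference agonist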); conditions: biochemical SRC-2 recruitment by PPARgamma; at 8 µM; stronger effect = higher value
[13] = molecular target: Peroxisome proliferator-activated receptor gamma (Homo sapiens) (UniProt P37231); assay: PPARgamma agonists recruiting SRC-1 coactivator, confirmation, biochemical (AID 1300; in the data active means activation above about 20%;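 further: 0% = vehicle wells and 100% = reference agonist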); conditions: PPARgamma–SRC-1 coactivator recruitment biochemical assay; at 8 µM; stronger effect = higher value
[14] = molecular target: Peroxisome proliferator-activated receptor gamma (Homo sapiens) + Nuclear receptor coactivator 3 (Homo sapiens) (UniProt P37231+Q9Y6Q9); assay: PPARgamma-driven SRC-3 coactivator recruitment agonists, confirmation, biochemical (AID 1301); conditions: biochemical PPARgamma-SRC-3 coactivator recruitment, agonist mode; at 8 µM; stronger effect = higher value;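 further: 0% = vehicle wells and 100% = reference agonist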
[15] = molecular target: (Lyso)-N-acylphosphatidylethanolamine lipase (Mus musculus) (UniProt Q8VD66); assay: ABHD4 inhibitors, retest, confirmation, biochemical, fluorescence polarization, mouse (AID 720658;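 active means mean inhibition across replicates above the hit cutoff set in the primary screen, cut at about 30% in these data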;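 further: 0% = wild-type ABHD4 with DMSO and 100% = catalytically dead S159A mutant with DMSO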); conditions: purified mABHD4, FP-Rh probe fluorescence polarization; at 8.92 µM; stronger effect = higher value
[16] = molecular target: Sphingosine 1-phosphate receptor 4 (Homo sapiens) (UniProt O95977); assay: S1P4 receptor antagonists, human, confirmation, cell-based (AID 1524; in the data active means inhibition above about 30%); conditions: S1P4-expressing cell line, antagonist mode, reporter read-out; at 4.98 µM; stronger effect = higher value
[17] = molecular target: Sphingosine 1-phosphate receptor 1 (Homo sapiens) (UniProt P21453); assay: S1P1 receptor antagonists, human, counter-screen for S1P4 antagonist project, cell-based (AID 1564; in the data active means inhibition above about 40%;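 further: receptor stimulated with S1P near its EC80; 0% = agonist stimulated wells and 100% = vehicle only wells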); conditions: cell-based S1P1 antagonist counterscreen, at 4.98 µM, stronger effect = higher value
[18] = KLF5 expression inhibitors, confirmation, DLD-1 cells, luminescence (AID 1834;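 active means inhibition above a set limit taken from the earlier primary screen, cut at about 63% in these data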;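 further: 0% = DMSO wells and 100% = LY294002 at 200 µM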); conditions: DLD-1 KLF5 promoter firefly luciferase reporter, at 4 µM, stronger effect = higher value
[19] = cytotoxicity in rat IEC-6 cells, cytotoxicity control for KLF5 inhibitor project, cell-based, luminescence, triplicate (AID 1905; in the data active means inhibition above about 23%;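 further: cells exposed to compounds for 48 hours before viability read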); conditions: IEC-6 rat intestinal cells, viability luminescence; at 4 µM; stronger effect = higher value
[20] = molecular target: Nuclear receptor coactivator 3 (Homo sapiens) (UniProt Q9Y6Q9); assay: SRC3 coactivator transcriptional activity inhibitors, confirmation, cell-based, luminescence, quadruplicate (AID 588792;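 active means mean inhibition over 43.08%, the solvent-only control mean plus 3 SD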;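 further: 0% = DMSO treated cells and 100% = gossypol at 36 µM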); conditions: HEK293 GAL4-SRC3 luciferase reporter, at 3.6 µM, stronger effect = higher value
[21] = test system: transactivating tegument protein VP16 (Human herpesvirus 1), Gal4-VP16 luciferase reporter; assay: VP16 transactivation inhibitors, counter-screen for SRC3 inhibitor project, cell-based, luminescence, high throughput (AID 588794; in the data active means inhibition above about 30%); conditions: mammalian cells, VP16-driven luciferase reporter luminescence; at 3.6 µM; stronger effect = higher value
[22] = molecular target: Nuclear receptor coactivator 1 (Homo sapiens) (UniProt Q15788); assay: SRC1 coactivator transcriptional activity inhibitors, confirmation, cell-based, luminescence, quadruplicate (AID 588820;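 active means mean inhibition above 46.68%, the untreated control wells mean plus 3 SD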;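 further: 0% = DMSO wells and 100% = gossypol 36 µM treated wells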); conditions: HEK293 GAL4-SRC1 luciferase reporter, at 3.6 µM, stronger effect = higher value
[23] = VP16 transactivation inhibitors, counter-screen for SRC1 inhibitor project, cell-based, luminescence, high throughput (AID 588824; in the data active means inhibition above about 25%); conditions: cell-based VP16 transactivation luciferase luminescence; at 3.6 µM; stronger effect = higher value
[24] = molecular target: Photoreceptor-specific nuclear receptor (Homo sapiens) (UniProt Q9Y5X4); assay: NR2E3 agonist confirmation in cells, cell-based, luminescence, CHO-S two-hybrid (AID 624378;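 active means average inhibition above a cutoff equal to the mean inhibition of all tested compounds plus one SD, cut at about 70% in these data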;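 further: 0% = DMSO in NR2E3 cells and 100% = DMSO in cells lacking NR2E3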); conditions: CHO-S mammalian two-hybrid NR2E3-NCOR, luciferase luminescence; at 3.98 µM; stronger effect = higher value
[25] = GAL4-VP16 reporter modulators, confirmation, counter-screen for NR2E3 agonist project, cell-based, luminescence, CHO-S, high throughput (AID 624379;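 active means mean inhibition above a cutoff equal to the average over all tested compounds plus one standard deviation, cut at about 70% in these data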;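 further: 0% = DMSO with VP16-transfected cells and 100% = DMSO with cells lacking VP16; higher means less reporter light so more repression of VP16 activity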); conditions: CHO-S GAL4-VP16 luciferase reporter, at 3.98 µM, stronger effect = higher value
[26] = molecular target: Induced myeloid leukemia cell differentiation protein Mcl-1 (Homo sapiens) (UniProt Q07820); assay: inhibitors of MCL1 binding to BIM-BH3, confirmation, biochemical, fluorescence polarization, triplicate (AID 2168;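 active means inhibition above the average of all tested compounds plus 3 SD, cut at about 40% in these data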;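 further: 0% = DMSO wells and 100% = unlabeled Bim-BH3 control peptide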); conditions: GST-MCL1 / FITC-Bim-BH3 fluorescence polarization; at 10.9 µM; stronger effect = higher value
[27] = molecular target: Platelet-activating factor acetylhydrolase (Homo sapiens) (UniProt Q13093); assay: pPAFAH (PLA2G7) enzyme inhibitors, confirmation, biochemical, fluorescence polarization, human (AID 463230;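 active means mean inhibition of the triplicate above the hit cutoff set for the earlier primary screen, cut at about 25% in these data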;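 further: 0% = enzyme with DMSO and 100% = wells lacking pPAFAH enzyme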); conditions: recombinant pPAFAH, FP-Rh probe fluorescence polarization; at 3.39 µM; stronger effect = higher value
[28] = molecular target: Glutathione S-transferase omega-1 (Homo sapiens) (UniProt P78417); assay: GSTO1 inhibitor hit confirmation, counter-screen for RBBP9 inhibitor project, biochemical, fluorescence polarization, triplicate (AID 2176;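 active means inhibition above the primary screen's cutoff, its mean inhibition plus 3 SD, cut at about 35% in these data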;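 further: loss of polarization as inhibitors block binding of rhodamine sulfonate ester activity probe; 0% = GSTO1 with DMSO and 100% = wells lacking GSTO1 enzyme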); conditions: recombinant GSTO1, probe fluorescence polarization; at 5.96 µM; stronger effect = higher value
[29] = molecular target: Protein-arginine deiminase type-4 (Homo sapiens) (UniProt Q9UM07); assay: human PAD4 inhibitors, confirmation, biochemical, fluorescence polarization (AID 488796;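 active means mean inhibition across replicates above the hit cutoff set by the earlier primary screen, cut at about 15% in these data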;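 further: inhibitors block active-site labeling by the probe so polarization falls; 0% = PAD4 with probe and DMSO and 100% = probe without PAD4 enzyme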); conditions: recombinant PAD4, RCA probe fluorescence polarization; at 6.36 µM; stronger effect = higher value
[30] = molecular target: Platelet-activating factor acetylhydrolase IB subunit alpha1 (Homo sapiens) (UniProt Q15102); assay: PAFAH1B3 enzyme inhibitors, confirmation, biochemical, fluorescence polarization, human (AID 493032;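 active means average inhibition over triplicate runs above the hit cutoff set in the earlier primary screen, cut at about 25% in these data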;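 further: 0% = enzyme with DMSO and 100% = wells lacking PAFAH1B3 protein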); conditions: recombinant PAFAH1B3, FP-Rh activity-based probe, at 3.39 µM, stronger effect = higher value
Sequence of Platelet-activating factor acetylhydrolase IB subunit alpha1 (Homo sapiens) (Q15102 whole entry, looked up): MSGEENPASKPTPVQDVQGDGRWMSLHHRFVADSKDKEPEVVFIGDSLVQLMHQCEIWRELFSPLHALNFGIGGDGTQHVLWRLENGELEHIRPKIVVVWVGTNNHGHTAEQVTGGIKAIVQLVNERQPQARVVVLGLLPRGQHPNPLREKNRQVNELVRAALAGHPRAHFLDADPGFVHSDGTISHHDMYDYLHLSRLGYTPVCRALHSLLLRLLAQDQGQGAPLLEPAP

Sequence of Peroxisome proliferator-activated receptor gamma (Homo sapiens) (P37231 whole entry, looked up): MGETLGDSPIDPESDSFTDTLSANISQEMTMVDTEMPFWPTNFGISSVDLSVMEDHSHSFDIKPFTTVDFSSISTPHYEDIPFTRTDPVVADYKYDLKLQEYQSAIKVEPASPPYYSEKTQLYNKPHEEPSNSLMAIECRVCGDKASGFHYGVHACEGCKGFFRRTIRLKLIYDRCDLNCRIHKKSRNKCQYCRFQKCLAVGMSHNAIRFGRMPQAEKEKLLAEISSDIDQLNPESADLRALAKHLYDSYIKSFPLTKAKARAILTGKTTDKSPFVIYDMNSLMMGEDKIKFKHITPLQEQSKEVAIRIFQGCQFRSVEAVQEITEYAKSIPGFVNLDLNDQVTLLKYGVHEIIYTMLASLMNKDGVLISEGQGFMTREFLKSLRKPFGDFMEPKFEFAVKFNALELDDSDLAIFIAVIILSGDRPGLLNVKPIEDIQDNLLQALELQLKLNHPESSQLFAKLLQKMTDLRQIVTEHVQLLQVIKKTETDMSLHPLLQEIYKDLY
Sequence of COUP transcription factor 2 (Homo sapiens) (P24468 whole entry, looked up): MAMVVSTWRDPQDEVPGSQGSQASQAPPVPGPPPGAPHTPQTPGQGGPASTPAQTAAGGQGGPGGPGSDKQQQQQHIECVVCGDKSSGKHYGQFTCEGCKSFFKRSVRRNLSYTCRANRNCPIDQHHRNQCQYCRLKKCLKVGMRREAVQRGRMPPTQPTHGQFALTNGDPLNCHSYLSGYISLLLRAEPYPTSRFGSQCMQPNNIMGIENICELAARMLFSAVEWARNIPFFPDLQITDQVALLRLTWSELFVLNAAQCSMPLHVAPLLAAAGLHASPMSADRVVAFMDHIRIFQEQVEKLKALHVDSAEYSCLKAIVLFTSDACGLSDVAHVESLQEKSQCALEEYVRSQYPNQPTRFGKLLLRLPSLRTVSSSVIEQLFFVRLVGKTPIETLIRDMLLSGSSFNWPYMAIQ
Sequence of Steroidogenic factor 1 (Homo sapiens) (Q13285 whole entry, looked up, the tested form may be a part): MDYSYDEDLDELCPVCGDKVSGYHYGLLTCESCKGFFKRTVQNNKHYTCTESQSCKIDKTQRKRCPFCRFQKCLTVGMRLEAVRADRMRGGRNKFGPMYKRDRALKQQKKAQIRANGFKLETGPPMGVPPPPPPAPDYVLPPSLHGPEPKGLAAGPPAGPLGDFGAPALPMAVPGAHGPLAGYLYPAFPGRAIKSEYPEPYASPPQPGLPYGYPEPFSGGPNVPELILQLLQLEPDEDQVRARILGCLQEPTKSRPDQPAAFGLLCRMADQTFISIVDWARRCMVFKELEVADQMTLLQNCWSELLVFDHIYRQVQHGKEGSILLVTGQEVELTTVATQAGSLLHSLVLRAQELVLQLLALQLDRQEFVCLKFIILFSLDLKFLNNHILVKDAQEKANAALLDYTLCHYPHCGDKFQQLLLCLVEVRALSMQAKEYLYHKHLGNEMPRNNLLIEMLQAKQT
Sequence of Peroxisome proliferator-activated receptor gamma (Homo sapiens) + Nuclear receptor coactivator 3 (Homo sapiens) (P37231 whole entry, looked up): as the sequence (P37231 whole entry, looked up) above
Sequence of Peroxisome proliferator-activated receptor gamma (Homo sapiens) + Nuclear receptor coactivator 3 (Homo sapiens) (Q9Y6Q9 whole entry, looked up): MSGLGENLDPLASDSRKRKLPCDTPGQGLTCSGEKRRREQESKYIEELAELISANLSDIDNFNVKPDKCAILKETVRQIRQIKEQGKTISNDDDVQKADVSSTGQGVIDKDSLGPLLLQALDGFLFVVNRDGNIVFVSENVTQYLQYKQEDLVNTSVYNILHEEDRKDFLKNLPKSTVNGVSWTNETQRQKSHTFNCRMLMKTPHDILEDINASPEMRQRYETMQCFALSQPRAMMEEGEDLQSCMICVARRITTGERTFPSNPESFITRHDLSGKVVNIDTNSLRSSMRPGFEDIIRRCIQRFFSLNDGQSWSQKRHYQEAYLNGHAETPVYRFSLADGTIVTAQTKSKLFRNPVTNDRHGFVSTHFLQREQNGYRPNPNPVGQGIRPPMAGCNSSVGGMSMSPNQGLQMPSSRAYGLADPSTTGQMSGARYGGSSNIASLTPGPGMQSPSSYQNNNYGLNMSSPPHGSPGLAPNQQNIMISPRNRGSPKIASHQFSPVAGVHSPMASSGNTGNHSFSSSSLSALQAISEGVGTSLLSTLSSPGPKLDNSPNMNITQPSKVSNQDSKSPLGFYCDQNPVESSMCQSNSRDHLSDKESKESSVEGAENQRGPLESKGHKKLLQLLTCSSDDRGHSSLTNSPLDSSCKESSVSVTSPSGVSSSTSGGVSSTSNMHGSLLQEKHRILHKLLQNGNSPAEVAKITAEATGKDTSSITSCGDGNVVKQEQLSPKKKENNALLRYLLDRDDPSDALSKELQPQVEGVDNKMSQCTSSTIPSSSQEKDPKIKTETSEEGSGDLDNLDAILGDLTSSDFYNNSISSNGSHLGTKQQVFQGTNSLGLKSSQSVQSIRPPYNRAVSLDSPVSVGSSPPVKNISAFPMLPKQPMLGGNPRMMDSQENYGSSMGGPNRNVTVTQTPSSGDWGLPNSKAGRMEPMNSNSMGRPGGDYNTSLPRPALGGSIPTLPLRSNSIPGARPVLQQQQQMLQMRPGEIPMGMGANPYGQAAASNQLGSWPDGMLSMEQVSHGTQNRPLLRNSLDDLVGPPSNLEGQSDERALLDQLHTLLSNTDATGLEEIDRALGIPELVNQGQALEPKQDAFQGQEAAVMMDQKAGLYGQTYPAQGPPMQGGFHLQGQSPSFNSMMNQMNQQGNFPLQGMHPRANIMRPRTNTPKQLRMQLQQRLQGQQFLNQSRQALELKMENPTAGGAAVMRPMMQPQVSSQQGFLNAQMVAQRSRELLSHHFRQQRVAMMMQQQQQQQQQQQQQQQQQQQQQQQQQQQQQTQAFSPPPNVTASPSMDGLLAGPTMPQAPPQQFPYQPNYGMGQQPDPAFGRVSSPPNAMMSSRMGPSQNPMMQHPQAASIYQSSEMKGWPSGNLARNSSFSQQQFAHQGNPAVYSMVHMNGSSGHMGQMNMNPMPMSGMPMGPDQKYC
Sequence of Induced myeloid leukemia cell differentiation protein Mcl-1 (Homo sapiens) (Q07820 whole entry, looked up): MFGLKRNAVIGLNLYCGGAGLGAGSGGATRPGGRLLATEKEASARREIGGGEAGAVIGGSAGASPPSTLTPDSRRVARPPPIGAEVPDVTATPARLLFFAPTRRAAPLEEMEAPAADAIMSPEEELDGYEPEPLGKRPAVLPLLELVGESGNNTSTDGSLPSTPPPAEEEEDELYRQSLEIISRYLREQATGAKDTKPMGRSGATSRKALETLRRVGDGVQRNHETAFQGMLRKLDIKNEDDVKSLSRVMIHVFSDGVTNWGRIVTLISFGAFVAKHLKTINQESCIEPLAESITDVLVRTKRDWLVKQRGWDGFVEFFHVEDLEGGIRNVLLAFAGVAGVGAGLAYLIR
Sequence of Platelet-activating factor acetylhydrolase (Homo sapiens) (Q13093 whole entry, looked up): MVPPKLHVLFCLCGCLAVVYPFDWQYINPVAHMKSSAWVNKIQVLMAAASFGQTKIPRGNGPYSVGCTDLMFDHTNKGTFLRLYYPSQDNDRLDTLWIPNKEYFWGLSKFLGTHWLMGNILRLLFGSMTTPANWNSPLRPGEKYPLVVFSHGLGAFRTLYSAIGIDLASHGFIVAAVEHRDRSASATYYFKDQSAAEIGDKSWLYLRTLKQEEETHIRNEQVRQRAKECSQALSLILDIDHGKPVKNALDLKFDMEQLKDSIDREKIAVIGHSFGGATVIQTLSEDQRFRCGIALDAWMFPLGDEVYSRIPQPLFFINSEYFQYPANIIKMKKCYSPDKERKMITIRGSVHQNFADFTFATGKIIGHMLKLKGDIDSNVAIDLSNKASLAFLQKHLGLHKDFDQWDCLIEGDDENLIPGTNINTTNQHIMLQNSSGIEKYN
Sequence of Nuclear receptor subfamily 5 group A member 2 (Homo sapiens) (O00482 whole entry, looked up): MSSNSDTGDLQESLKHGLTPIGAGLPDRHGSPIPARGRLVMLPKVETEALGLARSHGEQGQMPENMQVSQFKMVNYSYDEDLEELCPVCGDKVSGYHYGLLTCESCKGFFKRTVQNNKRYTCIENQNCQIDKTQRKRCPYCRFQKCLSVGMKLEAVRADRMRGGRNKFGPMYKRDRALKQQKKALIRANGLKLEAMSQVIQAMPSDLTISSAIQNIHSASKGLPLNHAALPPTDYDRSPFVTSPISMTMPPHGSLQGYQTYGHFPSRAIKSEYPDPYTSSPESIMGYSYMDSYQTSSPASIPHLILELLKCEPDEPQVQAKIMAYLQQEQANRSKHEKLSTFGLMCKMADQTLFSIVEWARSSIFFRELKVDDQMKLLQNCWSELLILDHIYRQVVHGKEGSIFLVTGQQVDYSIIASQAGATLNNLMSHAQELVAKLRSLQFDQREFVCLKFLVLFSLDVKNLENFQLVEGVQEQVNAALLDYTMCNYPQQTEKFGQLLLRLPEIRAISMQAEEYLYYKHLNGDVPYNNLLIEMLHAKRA
Sequence of Nuclear receptor coactivator 3 (Homo sapiens) (Q9Y6Q9 whole entry, looked up, the tested form may be a part): as the sequence (Q9Y6Q9 whole entry, looked up) above

COc1ccc(CN2CCN(c3ccccc3F)CC2)c(OC)c1
inactive: inhibition [1] -8.64% | inhibition [2] 4.55%

CC1=CC(=Cc2sc3ccccc3[n+]2C)C=C(C)O1
inactive: inhibition [10] 8.63%
active: inhibition [3] 77.1% | inhibition [4] 22.8% | inhibition [5] 22.2% | inhibition [6] 50.2% | inhibition [7] 105% | inhibition [8] 80.4% | inhibition [9] 87.6% | inhibition [11] 55%

COc1cc(-n2c(=S)[nH]c3ccc(C)cc3c2=O)c(Cl)cc1Cl
active: activation [12] 24.6% | inhibition [15] 37.6%
inactive: activation [13] 12.2% | activation [14] 12.4%

CSC1=NP(=S)(SC)N(C)c2nc3n(c21)CCC3 (stereo unspecified)
active: activation [12] 51.6% | activation [13] 33.3% | activation [14] 35.7%

CN(C)CC1Oc2ccccc2OC1(O)c1ccccc1 (stereo unspecified)
active: inhibition [16] 100%
inactive: inhibition [17] 23.3%

CCCCCCCCCCCCn1ccc(=N)cc1
active: inhibition [18] 62.6% | inhibition [19] 46.8% | inhibition [20] 67.6% | inhibition [21] 78.8% | inhibition [22] 53.8% | inhibition [23] 78.9% | inhibition [24] 99.7% | inhibition [25] 86.7% | inhibition [6] 74.4% | inhibition [7] 101% | inhibition [8] 92.7% | inhibition [9] 89.8% | inhibition [10] 14.2% | inhibition [11] 76.4%

O=C1NC(=O)N(c2ccccc2)C(=O)/C1=C/c1ccc([N+](=O)[O-])s1
active: inhibition [26] 66.3% | inhibition [27] 44%

COc1ccc(N2C(=O)/C(=C/c3ccco3)C(=O)NC2=S)cc1
inactive: inhibition [27] 17.3%
active: inhibition [26] 55.3%

CCOC(=O)c1c(N)n(Cc2ccccc2)c2nc3ccccc3nc12
inactive: inhibition [28] 13.8% | inhibition [29] -4.66% | inhibition [30] 8.51%
